Measurements as given in ChEMBL document CHEMBL1961873, “Compounds: GSK PKIS; Assays: Nanosyn kinase panel” (2012).

Key:
[1] = molecular target: Mitogen-activated protein kinase 3 (Homo sapiens) (UniProt P27361); details: at 1 µM;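 also: values are mean percent inhibition of MAPK3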
[2] = molecular target: SRSF protein kinase 3 (Homo sapiens) (UniProt Q9UPE1); details: at 0.1 µM
[3] = molecular target: SRSF protein kinase 3 (Homo sapiens) (UniProt Q9UPE1); details: at 1 µM
[4] = molecular target: Mitogen-activated protein kinase 14 (Homo sapiens) (UniProt Q16539); details: at 0.1 µM
[5] = molecular target: Mitogen-activated protein kinase 14 (Homo sapiens) (UniProt Q16539); details: at 1 µM
[6] = molecular target: Mitogen-activated protein kinase 11 (Homo sapiens) (UniProt Q15759); details: at 0.1 µM
[7] = molecular target: Mitogen-activated protein kinase 11 (Homo sapiens) (UniProt Q15759); details: at 1 µM
[8] = molecular target: T1, Mitogen-activated protein kinase 13 (Homo sapiens) (UniProt O15264); details: at 0.1 µM
T1 sequence (whole entry): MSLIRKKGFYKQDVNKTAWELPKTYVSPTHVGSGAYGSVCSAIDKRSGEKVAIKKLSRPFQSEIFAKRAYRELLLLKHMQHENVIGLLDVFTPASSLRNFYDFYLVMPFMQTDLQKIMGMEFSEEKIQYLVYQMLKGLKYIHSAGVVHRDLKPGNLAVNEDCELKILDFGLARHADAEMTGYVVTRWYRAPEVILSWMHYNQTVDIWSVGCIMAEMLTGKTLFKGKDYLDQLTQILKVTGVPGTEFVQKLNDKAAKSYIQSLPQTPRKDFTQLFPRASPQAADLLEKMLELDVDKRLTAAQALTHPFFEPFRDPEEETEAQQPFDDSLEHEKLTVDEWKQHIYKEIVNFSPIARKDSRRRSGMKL

[9] = molecular target: T1, Mitogen-activated protein kinase 13 (Homo sapiens); details: at 1 µM
[10] = molecular target: T2, Mitogen-activated protein kinase 12 (Homo sapiens) (UniProt P53778); details: at 0.1 µM
T2 sequence (whole entry): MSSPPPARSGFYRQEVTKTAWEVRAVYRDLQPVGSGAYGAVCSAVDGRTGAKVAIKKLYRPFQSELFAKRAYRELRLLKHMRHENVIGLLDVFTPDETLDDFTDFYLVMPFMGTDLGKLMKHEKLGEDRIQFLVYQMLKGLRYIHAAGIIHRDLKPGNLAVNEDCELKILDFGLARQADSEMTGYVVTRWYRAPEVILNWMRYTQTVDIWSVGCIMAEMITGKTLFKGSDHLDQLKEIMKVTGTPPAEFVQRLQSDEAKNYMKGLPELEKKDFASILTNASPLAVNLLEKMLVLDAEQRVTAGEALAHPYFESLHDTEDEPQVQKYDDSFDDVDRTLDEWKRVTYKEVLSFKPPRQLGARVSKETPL

Sequence of Mitogen-activated protein kinase 14 (Homo sapiens) (Q16539 whole entry): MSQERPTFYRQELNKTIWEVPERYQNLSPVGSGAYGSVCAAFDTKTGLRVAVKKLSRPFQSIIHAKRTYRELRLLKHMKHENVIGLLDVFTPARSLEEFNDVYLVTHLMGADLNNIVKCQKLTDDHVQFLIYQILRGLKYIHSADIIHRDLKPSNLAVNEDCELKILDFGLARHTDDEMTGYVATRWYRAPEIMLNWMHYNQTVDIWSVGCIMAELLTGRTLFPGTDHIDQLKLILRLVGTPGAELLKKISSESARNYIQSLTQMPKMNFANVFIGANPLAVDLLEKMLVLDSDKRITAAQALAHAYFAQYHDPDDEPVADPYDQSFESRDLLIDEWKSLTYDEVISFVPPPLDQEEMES
Sequence of SRSF protein kinase 3 (Homo sapiens) (Q9UPE1 whole entry): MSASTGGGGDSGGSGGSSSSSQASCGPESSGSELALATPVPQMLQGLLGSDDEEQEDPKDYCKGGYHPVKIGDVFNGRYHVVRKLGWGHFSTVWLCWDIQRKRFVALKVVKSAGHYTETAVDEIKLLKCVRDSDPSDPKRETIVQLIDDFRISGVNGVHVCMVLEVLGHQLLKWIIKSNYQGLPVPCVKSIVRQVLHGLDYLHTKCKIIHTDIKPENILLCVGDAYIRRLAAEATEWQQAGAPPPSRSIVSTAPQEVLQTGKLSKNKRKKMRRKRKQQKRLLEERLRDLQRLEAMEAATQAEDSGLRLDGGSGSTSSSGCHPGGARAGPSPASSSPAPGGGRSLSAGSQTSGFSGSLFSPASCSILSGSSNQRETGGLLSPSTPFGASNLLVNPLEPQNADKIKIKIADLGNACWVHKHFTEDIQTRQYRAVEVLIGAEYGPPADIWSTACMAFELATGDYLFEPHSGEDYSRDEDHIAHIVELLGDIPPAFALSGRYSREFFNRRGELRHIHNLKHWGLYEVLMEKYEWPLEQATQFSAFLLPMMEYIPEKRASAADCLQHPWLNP
Sequence of Mitogen-activated protein kinase 11 (Homo sapiens) (Q15759 whole entry): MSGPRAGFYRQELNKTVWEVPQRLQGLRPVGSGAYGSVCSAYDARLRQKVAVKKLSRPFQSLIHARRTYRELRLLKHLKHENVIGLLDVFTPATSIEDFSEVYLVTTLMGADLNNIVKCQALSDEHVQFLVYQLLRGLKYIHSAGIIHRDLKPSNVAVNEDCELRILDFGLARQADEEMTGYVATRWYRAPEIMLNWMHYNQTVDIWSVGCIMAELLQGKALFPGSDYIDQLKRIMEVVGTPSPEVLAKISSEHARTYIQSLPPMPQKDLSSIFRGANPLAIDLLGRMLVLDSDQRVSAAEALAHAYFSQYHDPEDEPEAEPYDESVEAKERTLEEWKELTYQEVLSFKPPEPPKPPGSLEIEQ
Sequence of Mitogen-activated protein kinase 3 (Homo sapiens) (P27361 whole entry): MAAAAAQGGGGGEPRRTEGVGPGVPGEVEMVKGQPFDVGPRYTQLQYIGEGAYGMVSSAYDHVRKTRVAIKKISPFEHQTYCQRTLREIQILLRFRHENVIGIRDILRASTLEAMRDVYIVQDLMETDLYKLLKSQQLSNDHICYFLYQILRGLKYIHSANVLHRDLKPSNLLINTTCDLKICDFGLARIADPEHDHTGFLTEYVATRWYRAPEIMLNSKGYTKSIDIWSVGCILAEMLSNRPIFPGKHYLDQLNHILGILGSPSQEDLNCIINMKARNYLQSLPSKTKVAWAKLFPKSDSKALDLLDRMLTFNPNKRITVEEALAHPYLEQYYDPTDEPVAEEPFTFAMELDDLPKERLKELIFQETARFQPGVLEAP

SMILES | inhibition [1] [%] | inhibition [2] [%] | inhibition [3] [%] | inhibition [4] [%] | inhibition [5] [%] | inhibition [6] [%] | inhibition [7] [%] | inhibition [8] [%] | inhibition [9] [%] | inhibition [10] [%]
Cc1cccc(Nc2ncc(-c3ccccc3)o2)c1 | 3.87 | 3.41 | -1.61 | 5.91 | 6.59 | 3.23 | 6.62 | 1.76 | 2.94 | 2.73
N#Cc1c(NC(=O)CN2CCOCC2)sc2c1CCCC2 | 6.78 | -1.65 | 2.65 | 5.67 | 9.2 | 1.86 | 7.38 | 6 | 5.61 | 3.4
N#Cc1c(NC(=O)c2ccc(F)cc2)sc2c1CCCC2 | -0.36 | -1.54 | 0.88 | -0.55 | 3.42 | 1.36 | -0.91 | -0.62 | 0.84 | 0.35
COc1ccc2c(-c3ccnc(Nc4cccc(OC(F)(F)F)c4)n3)cnn2n1 | 3.9 | -1.04 | 2.71 | 2.92 | 8.4 | 0.17 | 5.04 | -1.73 | 7.58 | 1.78
Nc1nc(-c2ccc(F)cc2)c(-c2ccc3ncccc3n2)s1 | 3.86 | -0.15 | 2.22 | 23.6 | 76.4 | 7.76 | 33.1 | 5.53 | 5.76 | 1.26
[O-][S+]1CCN(Cc2ccc(-c3ccc4ncnc(Nc5ccc(OCc6cccc(F)c6)c(Cl)c5)c4c3)o2)CC1 | 4.13 | -2.3 | -1 | 15.9 | 14.9 | 7.73 | 6.99 | 4.67 | 3 | 3.02
CC1=C(C(=O)Nc2cc(Cl)c3[nH]ncc3c2)C(c2ccc(C(F)(F)F)cc2)CC(=O)N1 (stereo not given) | 21.8 | -1.32 | -2.71 | -3.41 | 6.81 | 1.37 | 2.31 | 0.32 | 4.12 | 2.56
CCn1c(-c2nonc2N)nc2c(C#CC(C)(C)O)nc(OC[C@H](N)c3ccccc3)cc21 | 2.26 | 3.21 | -2.11 | 4.73 | 7.11 | 3.41 | 4.89 | 1.8 | 1.9 | 2.38
COC(=O)Nc1nc2ccc(S(=O)(=O)c3ccc(NC(=O)Nc4cc(C(F)(F)F)ccc4F)cc3)cc2[nH]1 | 3.32 | -1.38 | -1.81 | 3.23 | 8.81 | 8.26 | 8.9 | 1.33 | 2.66 | 1.77
COc1ccc2[nH]c3c4[nH]c5ccc(OC)cc5c4c4c(c3c2c1)C(=O)NC4=O | 6.91 | 1.23 | 18.3 | 4.65 | 10.8 | 3.15 | 7.66 | 0.8 | 2.74 | 4.16
COc1cc(N2CCN(C(C)C)CC2)ccc1Nc1nc(Nc2ccc(F)cc2C(N)=O)c2cc[nH]c2n1 | 5.68 | 4.97 | 4.84 | 4.36 | 8.96 | 1.51 | 9.48 | 0.06 | 2.28 | 0.86
Cc1ccc(O)cc1Nc1ccnc2cc(-c3ccccn3)ccc12 | 4.04 | 1.4 | 0.54 | 13.9 | 58.8 | 4.81 | 9.25 | 5.51 | 2.99 | 1.52
O=S(=O)(CCNCc1ccc(-c2ccc3ncnc(Nc4ccc(OCc5cccc(F)c5)c(Cl)c4)c3c2)o1)c1ccccc1 | 6 | -1.7 | 3.71 | 16.1 | 14 | 6.03 | 6.99 | 6.05 | 5.53 | 3.55
O=C(O[C@H]1CN[C@H](C#Cc2cc3ncnc(Nc4ccc(Cc5ccccc5)cc4)c3s2)C1)N1CCOCC1 | 2.11 | -2.44 | -1.14 | 4.54 | 2.37 | 0.92 | 4.95 | 2.02 | 0.36 | 1.75
CN1CCC(n2cnc(-c3ccc(F)cc3)c2-c2ccnc(N)n2)CC1 | 3.12 | -0.19 | -0.82 | 49.7 | 83 | 5.11 | 30.6 | 0.27 | 4.13 | 0.59
c1ccc(COc2ccc(Nc3ncnc4ccc(-c5ccco5)cc34)cc2)cc1 | 1.18 | -1.34 | -0.68 | 2.18 | 2.81 | 1.43 | 0.27 | 0.6 | -0.53 | 0.76
Nc1nc(-c2cccc(Cl)c2)c(-c2ccc3ncccc3n2)s1 | 2.62 | -1.86 | 0.63 | 8.73 | 50 | 5.89 | 19.1 | 3.72 | 5.27 | 8.76

SMILES | inhibition [1] [%] | inhibition [2] [%] | inhibition [3] [%] | inhibition [4] [%] | inhibition [5] [%] | inhibition [6] [%] | inhibition [7] [%] | inhibition [8] [%] | inhibition [9] [%] | inhibition [10] [%]
O=C(Nc1n[nH]c2cc(-c3ccc(F)cc3)ccc12)C1CC1 | 0.11 | -0.27 | 0.1 | 3.02 | 7.71 | 3.42 | 7.25 | 2.38 | 4.36 | 2.05
CCn1c(-c2nonc2N)nc2c(C#CC(C)(C)O)ncc(OC3CCNCC3)c21 | 4.59 | 2.87 | -1.64 | 8.8 | 11.3 | 1.59 | 7.19 | 1.55 | 2.9 | 2.41
CCNC(=O)O[C@H]1CN[C@H](C#Cc2cc3ncnc(Nc4ccc(OCc5cccc(F)c5)c(Cl)c4)c3s2)C1 | 1.29 | 1.52 | 0.88 | 1.94 | 5.4 | 4.81 | -1.11 | 1.7 | 2.64 | -0.39
CN1CCC(n2cnc(-c3ccc(F)cc3)c2-c2ccnc(Nc3ccccc3)n2)CC1 | 6.33 | 0.1 | -0.07 | 84.1 | 90.8 | 50.7 | 81.4 | 3.08 | 22.5 | 3.56
Fc1ccc(-c2nn3ncccc3c2-c2ccnc(Nc3ccc4c(c3)OCCO4)n2)cc1 | 11.3 | -0.97 | -1.91 | 72 | 92.8 | 48.6 | 78.7 | 3.53 | 6.19 | 2.92
COc1cc2ncn(-c3cc(OCc4ccccc4C(F)(F)F)c(C(=O)N(C)C)s3)c2cc1OC | -0.07 | -2.08 | -1.83 | 7.43 | 1.82 | -4.05 | 1.82 | -0.21 | 0.14 | 0.9
CCc1nn2ncccc2c1-c1ccnc(NC2CC2)n1 | 4.9 | -0.73 | -0.47 | 4.19 | 7.08 | 5.64 | 7.82 | 3.24 | 3.22 | 2.35
CC(=O)Nc1cccc(C#Cc2cncnc2Nc2ccc(OCc3cccc(F)c3)c(Cl)c2)c1 | 3.68 | 1.32 | -0.25 | 3.3 | 5.63 | 0.27 | 1.34 | 2.42 | 2.73 | 0.58
CCn1cc(-c2ccnc3[nH]ccc23)c(-c2cccc(NC(=O)Nc3ccc(OCc4ccccc4)cc3)c2)n1 | 0.79 | -1.98 | -1.89 | 0.81 | 1.53 | 5.07 | 3.29 | -0.53 | -2.06 | -1.09
COc1cccc(-n2ncc3c(N/N=C/c4ccc(F)cc4)ncnc32)c1 | 3.8 | -0.53 | 1.02 | 2.2 | 7.4 | 4.13 | 6.02 | 6.87 | 6.81 | -0.23
CCn1c(-c2nonc2N)nc2cnc(Oc3cccc(NC(=O)c4ccc(N(C)C)cc4)c3)cc21 | 1.36 | -1.98 | -3.41 | -0.32 | 8.29 | 1.19 | 1.94 | -1.13 | 2.57 | 0.02
CNC(=O)c1cc(-c2ccc(F)cc2)cc(-c2ccc(S(=O)(=O)N3CCCC3)cc2)c1N | 1.92 | -1.6 | -0.52 | 4.95 | 4.5 | 1.39 | 3.19 | 3.39 | 2.91 | 2.77
Cc1ccc2c(-c3ccnc(Nc4ccccc4)n3)c(-c3ccc(F)cc3)nn2n1 | 14.5 | 1.07 | 1.53 | 71 | 88.5 | 34.1 | 73.3 | -0.61 | 5.7 | 0.48
NS(=O)(=O)c1ccc(N/N=C2\C(=O)Nc3ccc4ncccc4c32)cc1 | 30.9 | -0.65 | -0.87 | 0.75 | 12.3 | 7.81 | 26.7 | 0.25 | 10 | 3.34
COc1cc(Nc2nccc(Nc3ccc4c(C)n[nH]c4c3)n2)cc(OC)c1OC | 2.18 | 1.08 | 0.79 | 4.78 | 10 | 2.04 | 6.13 | 3.72 | 4.71 | -0.26
CC(=O)NCc1cccc(C#Cc2cncnc2Nc2ccc(OCc3cccc(F)c3)c(Cl)c2)c1 | 2.72 | -1.32 | -1.8 | 1.05 | -0.7 | 1.26 | -0.84 | -3.33 | 0.78 | 0.11
